{
  "source": "ChEMBL document CHEMBL4513216",
  "about": "“Probing the Open Global Health Chemical Diversity Library for Multistage-Active Starting Points for Next-Generation Antimalarials” (ACS Infect Dis, 2020)",
  "note": "About 8,600 (12%) of roughly 69,000 compounds showed an effect of 50% or more. The sample holds strong results, similar compounds and a random draw of the others, so the mix is not that of the screen.",
  "data": [
    {"tested_on": "Plasmodium berghei", "experiment": "Screen against P. berghei liver stage (PbLuc), transformed with Luciferase, at 10uM", "type": "functional, HepG2", "settings": "tested at 10 uM", "units": {"INHIBITION": "%"}, "values": [
      {"smiles": "COCCN1CCC2(CC1)CN(Cc1cccc(C)n1)C(=O)CO2", "INHIBITION": 7.53},
      {"smiles": "CC(C)(C)c1nc(CN2CCCC(Cn3cncn3)C2)cs1", "note": "(stereo unspecified)", "INHIBITION": 61.7},
      {"smiles": "CCn1nc(C)c(CN(Cc2ccccn2)Cc2ccccc2Cl)c1C", "INHIBITION": 50.8},
      {"smiles": "O=C(Cc1ccccc1)N1CCN(Cc2noc(C3CC3)n2)CC1", "INHIBITION": 1.77},
      {"smiles": "CN1CCCC(c2cccc(-c3cccc(C(F)(F)F)c3)n2)C1", "note": "(stereo unspecified)", "INHIBITION": 45.2},
      {"smiles": "CCn1cnnc1C1CCN(C(=O)c2cc(F)ccc2OC)CC1", "INHIBITION": 33.3},
      {"smiles": "COCc1ccccc1C(=O)NS(=O)(=O)c1ccc2c(c1)CCC(=O)N2", "INHIBITION": 25.5},
      {"smiles": "c1cncc(CN2CCN3C[C@H](Oc4cncnc4)C[C@H]3C2)c1", "INHIBITION": 27.6},
      {"smiles": "Cc1n[nH]c(C)c1-c1c(C#N)c(N)nc2c1CCc1[nH]ccc1-2", "INHIBITION": 39.7},
      {"smiles": "OCCN(Cc1ccccc1)Cc1nc(-c2ccc3c(c2)OCO3)no1", "INHIBITION": 35.1},
      {"smiles": "N#Cc1cccnc1Nc1ccc(N2CCC(C(N)=O)CC2)cc1", "INHIBITION": 45.2},
      {"smiles": "C[C@@H]1CN(C(=O)CCCN2CCOCC2)CC[C@@]1(O)C1CCC1", "INHIBITION": 64.9},
      {"smiles": "CC(C)CNC(=O)Cc1cnc(-n2cccc2)s1", "INHIBITION": 28.3},
      {"smiles": "Cc1nccn1-c1ccc(C(C)NCc2cc[nH]n2)cc1", "note": "(stereo unspecified)", "INHIBITION": 50.8},
      {"smiles": "CN1CC(=O)N(c2ccccc2)CC12CCN(CC1CC1)C2", "note": "(stereo unspecified)", "INHIBITION": 48.9},
      {"smiles": "Cc1nc(CN2CCCCC2Cn2cncn2)nc2ccccc12", "note": "(stereo unspecified)", "INHIBITION": 51.3},
      {"smiles": "COCC(=O)N1C[C@H]2CNC[C@@]2(C(=O)NCc2snnc2C)C1", "INHIBITION": -21.8},
      {"smiles": "COc1ccc(C(=O)N(CCC#N)Cc2ccccn2)cc1", "INHIBITION": -1.37},
      {"smiles": "CCN(CC)C(=O)CSc1sc2c(O)cc(=O)[nH]c2c1C(N)=O", "INHIBITION": 4.07},
      {"smiles": "Cn1ccnc1CC1CCCN(Cc2noc(C3CC3)n2)C1", "note": "(stereo unspecified)", "INHIBITION": 9.14},
      {"smiles": "CN1CCCC1CCn1ccnc1-c1nc(-c2ccccc2)no1", "note": "(stereo unspecified)", "INHIBITION": 51.8},
      {"smiles": "CCn1cnnc1C1CCN(C(=O)c2ccccc2F)CC1", "INHIBITION": 21},
      {"smiles": "Cc1cnc(CNc2ncc(C)c(-c3cnn(C)c3)n2)cn1", "INHIBITION": 39.4},
      {"smiles": "CCC(C)(C)n1nnnc1C(c1cccs1)N1CCc2ccccc21", "note": "(stereo unspecified)", "INHIBITION": 42.6},
      {"smiles": "CCn1nc(C)c(C(C)Nc2cc(C3CCNCC3)nc(C)n2)c1C", "note": "(stereo unspecified)", "INHIBITION": -46.8},
      {"smiles": "O=C([C@@H]1CCO[C@@H]2CCN(CC3CCOCC3)C[C@H]21)N1CCCC1", "INHIBITION": 30.3},
      {"smiles": "CC(C)c1cc(C2CCN(C(=O)Cn3cnc4ccccc43)CC2)[nH]n1", "INHIBITION": 86.6},
      {"smiles": "O=C(c1cnccn1)N1C[C@@H]2CN(Cc3cccnc3)CCO[C@@H]2C1", "INHIBITION": 22.5},
      {"smiles": "O=C(NC1CCCN(c2ncccn2)C1)c1ccoc1", "note": "(stereo unspecified)", "INHIBITION": -6.32},
      {"smiles": "N#Cc1ccc(CN2C(=O)c3ccccc3CS2(=O)=O)c(F)c1", "INHIBITION": 15.2},
      {"smiles": "Cc1ccc2c(c1)OCCCC2NCc1nnc2n1CCCCC2", "note": "(stereo unspecified)", "INHIBITION": -14.2},
      {"smiles": "Cc1nn(C)c(C)c1CCNC(C)c1ccc(-n2ccnc2C)cc1", "note": "(stereo unspecified)", "INHIBITION": 87.6},
      {"smiles": "Cc1cnc(N2CCC(c3ccccc3)CC2)nc1-c1ccnn1C", "INHIBITION": 68},
      {"smiles": "CC(Cn1cncc1-c1cnn(C2CCCCC2)c1)N1CCCCC1", "note": "(stereo unspecified)", "INHIBITION": -1.9},
      {"smiles": "O=C1NC2(CCN(Cc3ccoc3)CC2)CC1c1ccncc1", "note": "(stereo unspecified)", "INHIBITION": 32.4},
      {"smiles": "CN1CCOC(CN(C(=O)COc2ccccc2)c2nccs2)C1", "note": "(stereo unspecified)", "INHIBITION": -2.53},
      {"smiles": "Cc1cnc(C(=O)N2CC(=O)N(c3ccccc3Cl)CC2C)cn1", "note": "(stereo unspecified)", "INHIBITION": 17},
      {"smiles": "O=C(NCc1cccnc1)c1ccc2nccn2c1", "INHIBITION": 32.5},
      {"smiles": "OC1(CN2CCC(Oc3cccc(C(F)(F)F)c3)CC2)CCNC1", "note": "(stereo unspecified)", "INHIBITION": 87.7},
      {"smiles": "Cc1cc(NC(C)c2nnn[nH]2)n2nc(C)c(C)c2n1", "note": "(stereo unspecified)", "INHIBITION": 5.91},
      {"smiles": "O=C(NCc1cccnc1)[C@@H]1C[C@H]2[C@H](CCN2c2ncc(F)cn2)O1", "INHIBITION": 21.8},
      {"smiles": "c1cncc(COCc2nnc3n2CCN(Cc2ccoc2)C3)c1", "INHIBITION": 35.1},
      {"smiles": "O=C(Cc1ccsc1)N1CCCC2(COCCN(CC3CC3)C2)C1", "note": "(stereo unspecified)", "INHIBITION": -14.3},
      {"smiles": "CN(C)Cc1cccc(-c2cccnc2C(=O)NCc2cn(C)cn2)c1", "INHIBITION": 51},
      {"smiles": "CC(C)c1ccc(C(O)CN2CCN(Cc3nccn3C)CC2)cc1", "note": "(stereo unspecified)", "INHIBITION": -65.3},
      {"smiles": "COc1cccc(OCC2CCCN(C3CCN(C(C)=O)CC3)C2)c1", "note": "(stereo unspecified)", "INHIBITION": 15.1},
      {"smiles": "Cc1nnc(NC(=O)CN2CCc3c(nc(C(C)C)n3C)C2)s1", "INHIBITION": 17.3},
      {"smiles": "Fc1ccc(CN[C@@H]2COC[C@H]2c2ccc(F)cc2)cc1", "INHIBITION": -27.1},
      {"smiles": "Cc1ccc(F)c(NS(=O)(=O)c2cc(C(=O)O)oc2C)c1", "INHIBITION": 12.7},
      {"smiles": "CN(Cc1ccc(F)cc1)C(=O)CN1CCOC(Cn2cccn2)C1", "note": "(stereo unspecified)", "INHIBITION": -4.16},
      {"smiles": "CN(C)C(=O)Cn1cc(C(=O)N2CCCc3cccc(F)c32)nn1", "INHIBITION": 28.6},
      {"smiles": "CC(NC(=O)Cc1ccccc1F)(C(N)=O)c1cccc(Cl)c1", "note": "(stereo unspecified)", "INHIBITION": 32},
      {"smiles": "O=C1CC2(CCN(S(=O)(=O)c3cccs3)C2)CN1c1ccccc1", "note": "(stereo unspecified)", "INHIBITION": -0.104},
      {"smiles": "O=C(NCCN1CCOCC1)N(CCCO)C1CCCc2ccccc21", "note": "(stereo unspecified)", "INHIBITION": 18.3},
      {"smiles": "CC(C)(C)C(=O)NC(c1nccs1)C1CCN(CC2CCCCC2)CC1", "note": "(stereo unspecified)", "INHIBITION": 41.5},
      {"smiles": "CCCS(=O)(=O)N1C[C@@H]2C[C@H](C(=O)N(C)C)[C@H](C1)O2", "INHIBITION": 49.7}
    ]}
  ]
}
